# This is a sample that favours compounds with a hit; in the whole collection about 2.1% have one here.
# FUS suppressor = rescues growth of FUS-expressing yeast | S. cerevisiae FUS-expressing, growth rescue, OD600, 24 h | Potency, µM (highest dose often 76.6 µM), most hits filed as activators | AID 1347120 | actives 0.24% (n = 390,000);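 further: plate controls were DMSO vehicle for no effect and reference control for full effect; nearly all actives have a fitted effect of over 55% in size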
#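 Restored growth of FUS-toxic S. cerevisiae, read as 600 nm absorbance after 24 h at 30C in galactose medium (starting OD 0.005). Controls CP55940 and DMSO.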
# Abeta rescue = compounds reversing amyloid beta toxicity in yeast. yeast expressing A-beta42, growth rescue, OD600, 48 h; response scale: 0% DMSO, 100% iron-clioquinol control. Potency, µM (series often up to 46.1 µM), most hits filed as activators. actives 0.063% (n = 410,000); further: nearly all actives have a fitted effect of over 55% in size
#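 Yeast growth medium received pinned compounds, then yeast cells expressing toxic A-beta were added; plates incubated at 30 C for 48 hr. Growth read as absorbance at 600 nm, normalized to DMSO and equimolar FeCl3 plus clioquinol controls.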
# TDP-43 yeast inh = rescues yeast growth from TDP-43 toxicity; TDP-43 expressing yeast growth rescue, BacTiter-Glo, 24 h; Potency, µM (doses to about 46.1 µM), inactives show at the highest dose growth rescue (activation), hits mostly activators; AID 652104; actives 1.8% (n = 410,000); further: % of control where 0% means no effect; nearly all actives have a fitted effect of over 50% in size
#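 Yeast cells expressing TDP-43 under galactose induction are exposed to compounds for 24 hr at 30 deg C. BacTiter-Glo luminescence measures growth, so protective compounds score as activators.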
# aSyn yeast inh = alpha-synuclein toxicity inhibition in yeast; Yeast expressing alpha-synuclein, growth rescue, BacTiter-Glo, 24 h; Potency, µM (series often up to 46.1 µM), for the others: top-dose growth rescue (activation), usual class: activators; actives 0.14% (n = 370,000); AID 652106; further: % of control where 0% means no effect; nearly all actives have a fitted effect of over 65% in size
#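 Rescue of yeast growth: cells expressing toxic alpha-synuclein, induced in galactose at OD600 0.02, incubated with compound 24 h at 30 C. ATP luminescence quantified growth; inhibitors of toxicity appear as activators.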
# An asterisk follows results filed as active; i = inactive; ? = inconclusive; · = no result shown. The call rests on the fitted dose curve; in most records, active means well fitted curve in the direction sought with a large enough effect; inconclusive means small, poorly fitted or top-dose-only effect, or another doubt; inactive means no such curve, though single readings can be large; an effect the other way counts as inactive or inconclusive. Potency means the concentration at half of the fitted maximal effect.
SMILES,FUS suppressor,Abeta rescue,TDP-43 yeast inh,aSyn yeast inh
CCOCCCNC(=O)Nc1cc(C(=O)NCc2ccc(C(C)C)cc2)ccc1N1CCCC1,?,i,3%,·
Cc1ccc2c(c1)-c1ccccc1S(=O)(=O)N2,·,i,?,13µM*
O=S(Cc1ccc(Br)cc1)Cc1nnc(SCc2ccc(Cl)cc2)n1-c1ccccc1 (stereo not given),·,i,6.3µM*,?
CC(C)(C)C(=O)Nc1ccc(C(=O)N/N=C/c2ccccc2OC(=O)c2ccc(Cl)cc2)cc1,22µM*,i,-17%,2%
COc1ccc(N(C(=O)c2snc(C(N)=O)c2N)C(C(=O)NCc2ccc(F)cc2)c2ccc(O)cc2)cc1 (stereo not given),28µM*,i,-8%,-1%
CCN(CC)c1ccc2c(Cl)c(Br)c(=O)oc2c1,i,i,20µM*,18%
O=C1CN(c2nc(-c3cccs3)nc3sc4c(c23)CCCC4)CCN1,35µM*,i,20%,20%
CCCn1c(=O)n(-c2ccccc2Cl)c(=O)c2sc3ccccc3c21,i,i,8%,·
Cc1cnc(C=O)c2cccc([N+](=O)[O-])c12,i,i,20µM*,14%
COc1ccccc1CCNC(=O)C(=O)NCC(c1ccc2c(c1)OCO2)N1CCOCC1 (stereo not given),i,i,-6%,·
COc1cccc(N2CCN(C3CC(=O)N(c4ccc(F)c(Cl)c4)C3=O)CC2)c1 (stereo not given),i,i,13µM*,-7%
O=C(c1cc(-c2ccc(O)cc2)on1)N1CCc2ccccc2C1,i,i,14µM*,-8%
CC1=Nc2cc(C(=O)N3CCCC3)ccc2Sc2c(C)ccc(C)c21,?,·,13%,?
Cc1nc2c(C(=O)NCCC(C)C)cnn2c(C)c1Cc1c(F)cccc1Cl,i,i,11%,·
O=[N+]([O-])c1ccc(Cl)c(S(=O)(=O)/N=C(/Sc2ccc(Br)cc2)c2ccccc2)c1,·,·,·,-14%
COc1ccc(COc2cccc(C=O)c2)cc1,i,i,?,-24%
CCCNc1nc(Nc2ccc([N+](=O)[O-])cc2)nc(N2CCOCC2)n1,·,·,·,-3%
c1cc2cc(-c3c(-c4ccc5c(c4)OCO5)noc3-c3ccsc3)ccc2[nH]1,i,i,-1%,-3%
CC(C)(C)c1ccc(NC(=O)COC(=O)c2ccccc2OCC(=O)Nc2ccc(Br)cc2)cc1,·,·,·,-4%
Cc1nn2c(COc3ccc(NC(=O)C(C)C)cc3)nnc2c2ccccc12,i,i,15%,-4%
Oc1ccc(Oc2ccccc2F)c2cccnc12,i,·,·,·
C=CCNc1nc(-c2ccccn2)nnc1-c1ccccc1,i,i,?,?
CC1CN(C(=O)c2ccccc2OCc2ccc(Cl)cc2Cl)CC(C)O1 (stereo not given),i,i,28µM*,9%
Cc1nn(C(=O)c2ccccc2)c(C)c1Sc1ccc(Cl)cc1,?,i,35µM*,·
O=[N+]([O-])c1ccc(-c2ccc(/C=N/O)o2)cc1,i,i,?,7%
SMILES,FUS suppressor,Abeta rescue,TDP-43 yeast inh,aSyn yeast inh
CC(=O)Nc1c(C(=O)c2ccccc2)oc2ccccc12,i,i,7.9µM*,·
COc1ccc(/C=C2\COc3ccccc3C2=O)cc1OC,i,i,2.8µM*,23%
CC[C@@]12C(=O)N(c3cccc(F)c3)C(=O)N1[C@H](c1cccc(C)c1)[C@@H]1C(=O)N(Cc3ccccc3)C(=O)[C@@H]12,32µM*,i,-1%,2%
Cc1ccc(C2=C(c3ccc([N+](=O)[O-])cc3)C(=O)OC2)cc1C,i,i,13µM*,-4%
O=C1C(c2cccc(Br)c2)N(CCc2ccccc2)C(=O)CN1C1CCCCC1 (stereo not given),i,i,7%,·
O=C(C1CC1)C1(C(=O)N2CCOCC2)CC(c2ccccn2)=NO1 (stereo not given),i,·,·,·
Cc1ccc(NC(=S)N2CCC(c3ccc(C)cc3)C2)cc1 (stereo not given),i,?,18µM*,-12%
CCC1CCCCN1C(=S)NC(=O)c1cc(Br)ccc1Cl (stereo not given),i,11µM*,28µM*,?
CN(C)S(=O)(=O)c1cccc(NC(=O)CSc2nc3ccccc3n2-c2ccccc2)c1,·,i,0%,-1%
